Our source for the composite z-score and z-score values is PubChem BioAssay.

Calls of active or inactive are those of the source. Unless noted, how the calls were made is not given here.

The test system of experiment [1] is Wnt5a (protein binding on small-molecule microarray). As to the kind of experiment: small molecules binding Wnt5a protein – biophysical, small-molecule microarray, 635/667 nm fluorescence, primary screen (AID 1142).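 Further: fluorescence read at 667 nm with signal to noise per printed feature.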 The note with it: 635 nm fluorescence, higher = more signal.
Experiment [2] in a line: ATP-based viability of Huh7 replicon cells – cell-based, CellTiter-Glo luminescence, basal, 48 h, cytotoxicity control for HCV replication inhibitor project, primary screen (AID 1143).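 Further: Huh7 hepatoma cells carrying a hepatitis C replication reporter with no stimulus; test concentration not given here.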 The note with it: higher = more signal, called active from +8 up or from −8 down.
A short description of experiment [3]: Pseudomonas biofilm growth suppression – PAO1 strain, BacTiter-Glo luminescence, LB-PBS, primary screen (AID 1144). The settings on record: P. aeruginosa PAO1 biofilm, 12 h, higher = more signal.
The nature of experiment [4]: basal CRE-LacZ reporter activity in PC12 – cell-based, unstimulated, primary screen (AID 1145). The settings on record: no forskolin, luminescence, 4.5 h, higher = more signal, called active from +8 up or from −8 down.
Experiment [5] can be described thus: forskolin-driven CRE-LacZ activity in PC12 – cell-based, CRE-LacZ reporter, forskolin-stimulated, primary screen (AID 1146).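 Further: PC12 cells with 6xCRE LacZ reporter stimulated by forskolin 10 µM; beta-galactosidase reporter signal reflecting CREB driven transcription.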 The settings on record: luminescence, 4.5 h, higher = more signal, called active from +8 up or from −8 down.
In experiment [6] the target is Streptavidin (Streptomyces avidinii) (UniProt P22629). The experiment can be described thus: compounds binding control protein streptavidin – biophysical, small-molecule microarray, 635/667 nm fluorescence, artefact control for SMM compound annotation, primary screen (AID 1147).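 Further: signal reflects streptavidin binding to arrayed compounds as a control protein.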 The settings on record: higher = more signal.
The nature of experiment [7]: probe aInhba binding on compound microarray – biochemical, small-molecule microarray, 635/667 nm fluorescence, primary screen (AID 1148).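 Further: score merges 667nm spot fluorescence with signal-to-noise for antibody binding to printed compounds.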 The settings on record: higher = more signal.
The target of experiment [8] is Torsin-1A (Homo sapiens) (UniProt O14656). The experiment can be described thus: TOR1A wild-type binding on microarray – cell lysate, small-molecule microarray, lysate, 635/667 nm, primary screen (AID 1149). The note with it: COS7 hTOR1A-WT lysate, 635 nm fluorescence, higher = more signal.
Experiment [9] has the same target. The experiment can be described thus: torsin A mutant lysate binding on microarrays – cell lysate, small-molecule microarray, COS7 lysate, 635/667 nm fluorescence, primary screen (AID 1150).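 Further: score pools 667 nm emission and signal to noise measuring lysate protein binding.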 The settings on record: COS7 hTOR1A mutant lysate, 635 nm fluorescence, higher = more signal.
In experiment [10] the test system is Sonic hedgehog protein (Shh). As to the kind of experiment: Sonic hedgehog microarray binding compounds – biochemical, small-molecule microarray, 635/667 nm fluorescence, primary screen (AID 1151).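 Further: Shh protein binding to compounds spotted on small-molecule microarray slides; score combines spot fluorescence intensity with signal-to-noise across triplicate slides.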 The settings on record: 635 nm fluorescence, higher = more signal.

Chain of Streptavidin (Streptomyces avidinii) (P22629 whole entry, looked up): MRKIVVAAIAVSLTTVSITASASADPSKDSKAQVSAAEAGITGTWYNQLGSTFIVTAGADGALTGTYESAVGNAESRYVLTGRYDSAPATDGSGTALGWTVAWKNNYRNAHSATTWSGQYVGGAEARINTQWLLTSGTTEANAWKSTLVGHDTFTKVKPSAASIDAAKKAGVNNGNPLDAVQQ
Chain of Torsin-1A (Homo sapiens) (O14656 whole entry, looked up): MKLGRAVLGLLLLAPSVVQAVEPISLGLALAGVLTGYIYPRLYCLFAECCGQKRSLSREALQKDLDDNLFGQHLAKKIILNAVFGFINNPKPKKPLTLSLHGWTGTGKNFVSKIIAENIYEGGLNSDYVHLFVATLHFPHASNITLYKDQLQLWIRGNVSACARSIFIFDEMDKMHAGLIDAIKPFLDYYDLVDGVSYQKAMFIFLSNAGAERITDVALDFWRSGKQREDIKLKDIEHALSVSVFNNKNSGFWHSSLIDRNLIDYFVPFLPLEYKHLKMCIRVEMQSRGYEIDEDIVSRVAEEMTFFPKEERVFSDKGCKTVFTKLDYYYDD

As for `COC(=O)C1=CC(CCCO)=CC(C)N(Cc2cccc(OC(F)(F)F)c2)C=C1C(=O)OC` (stereo not given), the composite z-score in experiment [1] is 0.145; in [6], 0.747; in [7], -0.001; in the experiment with Torsin-1A (Homo sapiens) [8], -0.148; with Torsin-1A (Homo sapiens) [9], 0.47; in experiment [10] it was -0.681. Moreover, the z-score in experiment [2] was -1.07 (inactive); in [3] it was -0.117 (inactive); in [4], -0.168 (inactive); in experiment [5], 0.308 (inactive).

In the case of `CN(C)C(=O)[C@@]1(Cc2ccccc2N=[N+]=[N-])N=C(c2ccc(OCCCO)cc2)O[C@H]1c1ccccc1`, the composite z-score in experiment [1] is 0.797; in experiment [6] it was 1.84; in experiment [7], 0.841; in the experiment with Torsin-1A (Homo sapiens) [8] it was 0.106; in the experiment with Torsin-1A (Homo sapiens) [9], 0.401; in experiment [10] it was -0.361. The z-score in [2] was -4.41 (inactive); in experiment [3], -1.63 (inactive); in experiment [4], 0.872 (inactive); in [5], 0.361 (inactive).

Take `C=C(C(=O)CC[C@@H](OC(=O)c1ccccc1-c1ccccc1C(=O)O)c1ccccc1OCCO)C(C)C`: the composite z-score in experiment [1] is 0.618; in experiment [6] it was -0.344; in [7], -0.0529; with Torsin-1A (Homo sapiens) [8] it was 0.908; in the experiment with Torsin-1A (Homo sapiens) [9] it was 0.663; in [10], 2.3. The z-score in experiment [2] was 0.182 (inactive); in experiment [3], -0.695 (inactive); in experiment [4] it was 3.64 (inactive); in experiment [5], 3.34 (inactive).

For the molecule `CCOC(=O)C1=C[C@@H](C(C)(C)C)N(S(=O)(=O)c2ccc(C)cc2)[C@H]1c1ccc(C)cc1`, the composite z-score in experiment [1] was found to be 0.514; in [6], 1.35; in [7] it was 0.0857; with Torsin-1A (Homo sapiens) [8] it was 0.392; with Torsin-1A (Homo sapiens) [9], 0.361; in [10] it was 1.7. For the same molecule, the z-score in [2] was -5 (inactive); in [3], 0.311 (inactive); in experiment [4] it was -0.0137 (inactive); in experiment [5], -0.1 (inactive).

Regarding `COc1ccc(C(=O)Nc2cccc(CN3C(=O)[C@]4(O[C@H](CCn5cc([C@H](O)c6ccccc6)nn5)[C@@H]([Si](C)(C)c5ccc(OC)cc5)[C@@H]4C)c4ccccc43)c2)cc1`, the composite z-score in experiment [1] is 0.194; in [6], 0.192; in experiment [7] it was -0.183; with Torsin-1A (Homo sapiens) [8] it was 0.0107; in the experiment with Torsin-1A (Homo sapiens) [9] it was 0.205; in experiment [10], 1.69. Moreover, the z-score in experiment [2] was -7.81 (inactive); in experiment [3], -0.568 (inactive); in [4] it was -0.36 (inactive); in [5] it was -0.413 (inactive).

Turning to `CS(=O)(=O)CCOC(=O)C1=CC(CCCO)=CC(C2CC2)N(Cc2cccc(OC(F)(F)F)c2)C=C1C(=O)OCCS(C)(=O)=O` (stereo not given), the composite z-score in experiment [1] is 0.0607; in [6], -0.358; in experiment [7], 0.0082; with Torsin-1A (Homo sapiens) [8], 1.29; with Torsin-1A (Homo sapiens) [9], 2.13; in [10] it was 0.186. Besides, the z-score in experiment [2] was -1.21 (inactive); in [3], 0.154 (inactive); in [4] it was 4.86 (inactive); in experiment [5] it was 0.0235 (inactive).

Regarding `O=C1N(CCS(=O)(=O)c2ccccc2)Cc2ccccc2[C@@H]2OC(c3ccc(OCCCO)cc3)=N[C@]12CCS(=O)(=O)c1ccccc1`, the composite z-score in experiment [1] was 1.24; in experiment [6], 0.844; in experiment [7], -0.108; in the experiment with Torsin-1A (Homo sapiens) [8] it was 0.827; with Torsin-1A (Homo sapiens) [9], 1.51; in experiment [10] it was 1.4. Also, the z-score in experiment [2] was -1.5 (inactive); in experiment [3], 0.151 (inactive); in experiment [4], 3.2 (inactive); in experiment [5] it was -0.897 (inactive).

Consider `CCCCC=C[C@@H](NC(=O)c1ccccc1)c1ccccc1`, for which the composite z-score in experiment [1] is -0.275; in [6] it was 1.89; in [7], 0.162; with Torsin-1A (Homo sapiens) [8] it was 0.128; with Torsin-1A (Homo sapiens) [9], 0.0135; in experiment [10], -0.863. The z-score in experiment [2] was -0.598 (inactive); in [3] it was -0.287 (inactive); in experiment [4], 0.969 (inactive); in [5], 1.39 (inactive).

As for `C=C(/C(=C/C[C@@H](OC(C)=O)c1ccc(OCCO)cc1)c1cc(C(=O)OC)ccc1OC)C(C)C`, the composite z-score in experiment [1] is -0.0426; in experiment [6], -0.124; in experiment [7] it was 0.167; in the experiment with Torsin-1A (Homo sapiens) [8] it was 0.856; in the experiment with Torsin-1A (Homo sapiens) [9], 0.693; in experiment [10], 1.41. The z-score is -2.02 (inactive) in experiment [2], 1.03 (inactive) in [3], 3.85 (inactive) in experiment [4] and -0.27 (inactive) in experiment [5].

For the molecule `Cc1ccccc1C(O)C1C=CC2C(=O)N(c3ccccc3)C(=O)C2N1Nc1ccc([N+](=O)[O-])cc1` (stereo not given), the composite z-score in experiment [1] is -0.0078; in experiment [6], 1.77; in experiment [7] it was 0.3; with Torsin-1A (Homo sapiens) [8], 0.992; in the experiment with Torsin-1A (Homo sapiens) [9], 0.593; in experiment [10], 0.176. In addition, the z-score in experiment [2] is -0.52 (inactive); in experiment [3], -0.35 (inactive); in [4], 0.78 (inactive); in experiment [5], 0.598 (inactive).

As for `COc1cc(C(O)C2C=CC3C(=O)N(Cc4ccccc4)C(=O)C3N2n2cnnc2)cc(OC)c1OC` (stereo not given), the composite z-score was found to be 0.388 in [1]; 0.267 in experiment [6]; 0.255 in experiment [7]; 0.683 with Torsin-1A (Homo sapiens) [8]; 0.671 with Torsin-1A (Homo sapiens) [9]; 0.131 in experiment [10]. The z-score in [2] was -0.429 (inactive); in experiment [3] it was -1.77 (inactive); in [4], 0.636 (inactive); in experiment [5], -0.634 (inactive).

As for `C[C@@]12COC[C@]13C=C(Br)[C@H](C2)[C@@]1(CO1)C3=O`, the composite z-score was -0.329 in experiment [1]; -0.875 in experiment [6]; -0.0966 in [7]; -1.76 with Torsin-1A (Homo sapiens) [8]; -0.55 with Torsin-1A (Homo sapiens) [9]; -0.3 in experiment [10]. The z-score in experiment [2] is 0.603 (inactive); in [3], 0.708 (inactive); in experiment [4], 0.769 (inactive); in experiment [5] it was 1.51 (inactive).

Turning to `[N-]=[N+]=NC[C@H](Cc1ccccc1)NC(=O)c1ccccc1`, the composite z-score was -0.022 in experiment [1]; 0.148 in [6]; -0.0695 in experiment [7]; 0.601 with Torsin-1A (Homo sapiens) [8]; 0.265 with Torsin-1A (Homo sapiens) [9]; -0.0168 in [10]. The z-score in [2] is -0.34 (inactive); in [3] it was 0.138 (inactive); in experiment [4], 0.6 (inactive); in experiment [5], -0.308 (inactive).

Regarding `CN(C)CCCC[C@@H]1NC(=O)[C@@H]2C[C@H](C(=O)O)[C@H](c3cccc(OCCO)c3)N2C1=O`, the composite z-score in [1] was 0.471; in [6], -0.634; in experiment [7] it was -0.258; with Torsin-1A (Homo sapiens) [8], -0.0975; with Torsin-1A (Homo sapiens) [9] it was -0.0752; in experiment [10], 0.212. The z-score in experiment [2] is -0.37 (inactive); in experiment [3], -0.965 (inactive); in [4], 1.11 (inactive); in [5], 0.664 (inactive).
